# Reference: PMC10726135, “HNF4α isoforms regulate the circadian balance between carbohydrate and lipid metabolism in the liver”
# Whole data set: some 18,000 sequences, median “log2 normalized intensity” near 0.39, cut for the highest 2% near 6.6. This is one part of a sample in which the highest values are shown more often than they occur.
# Molecular target: T1, HNF4alpha2 (COS-7 nuclear extract) (Homo sapiens, UniProt P41235 1-474)
# T1 sequence: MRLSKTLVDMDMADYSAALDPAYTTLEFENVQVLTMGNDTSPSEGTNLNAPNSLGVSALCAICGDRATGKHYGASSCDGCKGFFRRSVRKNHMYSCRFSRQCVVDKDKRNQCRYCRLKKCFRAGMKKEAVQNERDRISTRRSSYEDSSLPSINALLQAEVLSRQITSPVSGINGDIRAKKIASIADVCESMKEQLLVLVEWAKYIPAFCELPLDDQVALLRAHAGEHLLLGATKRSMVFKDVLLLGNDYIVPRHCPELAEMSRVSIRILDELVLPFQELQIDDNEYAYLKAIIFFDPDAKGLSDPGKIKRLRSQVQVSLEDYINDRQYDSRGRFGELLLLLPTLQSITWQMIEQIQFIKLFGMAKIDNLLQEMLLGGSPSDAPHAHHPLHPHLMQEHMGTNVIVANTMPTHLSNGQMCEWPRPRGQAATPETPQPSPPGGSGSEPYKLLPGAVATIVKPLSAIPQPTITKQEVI
# Assay: protein-binding microarray; COS-7 nuclear extract on double-stranded Agilent 4x180k PBM; binding buffer, salt, pH and temperature not given in the material; high values mean tight binding
# Conditions: chain copies: 2; label: 3' end of strand 1 on the slide; dsDNA, one strand shown
# Summary of the method: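 Binding signal was defined as the normalized, background-corrected gProcessedSignal reported by Agilent software. It came from nuclear extracts of COS-7 cells transiently transfected with a human HNF4α isoform expression vector, applied to a custom Agilent SurePrint G3 4x180k array. That array held ~44,000 test sequences in quadruplicate as double-stranded ~60-nt oligonucleotides, and bound HNF4α was imaged at 2-µm resolution on an Agilent G2565CA scanner.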
row,Sequence,binding signal
1,TTCACCTTTCGCCCTTTGTCCTATGACTCTGCCTAGGGAGATTAGAGTATCGGTCGA,4.63 log2 normalized intensity
2,TGGTACTATGACCTTTCACCTTTTAGCTTGGCCTAGGGAGATTAGAGTATCGGTCGA,5.81 log2 normalized intensity
3,TTTGGTGAGGCCCCAGTGTCAATTCTCATTGCCTAGGGAGATTAGAGTATCGGTCGA,1.82 log2 normalized intensity
4,TTACATGCCTTATCTGGTTCAAAGGTCATTGCCTAGGGAGATTAGAGTATCGGTCGA,7.65 log2 normalized intensity
5,TCTGCAGCAGATGGCCAGCCTTTGGACTTTGCCTAGGGAGATTAGAGTATCGGTCGA,7.15 log2 normalized intensity
6,TTGGTCTGCTGAGTCTCATGATTAGATTGAGCCTAGGGAGATTAGAGTATCGGTCGA,0.746 log2 normalized intensity
7,AAGAAAAGCCTTGTGGCAGTGAGAACAGGTGCCTAGGGAGATTAGAGTATCGGTCGA,0.143 log2 normalized intensity
8,CAAAGGACATTTCTAAAAATAGCCTTACTTGCCTAGGGAGATTAGAGTATCGGTCGA,-0.901 log2 normalized intensity
9,TATCTTCTTTCAGTGTTGACCTTTGAACATGCCTAGGGAGATTAGAGTATCGGTCGA,8.83 log2 normalized intensity
10,CTGAGGAAGTGCTGACCTTTGGTCTAAACCGCCTAGGGAGATTAGAGTATCGGTCGA,6.27 log2 normalized intensity
11,CCGGTTTGTTCCATGCCACAGAATCGCCCCGCCTAGGGAGATTAGAGTATCGGTCGA,2.6 log2 normalized intensity
12,AACAGTGAATGTTTCGTAATATTTAGGTGTGCCTAGGGAGATTAGAGTATCGGTCGA,1.49 log2 normalized intensity
13,CTTCTGCCCCCGCAGACCCAGTCTTAGGGAGCCTAGGGAGATTAGAGTATCGGTCGA,4.14 log2 normalized intensity
14,AACATGTAATCATTTGGGACAAAGTTCATCGCCTAGGGAGATTAGAGTATCGGTCGA,4.11 log2 normalized intensity
15,AAGAAGGTTTACTCAAGCAAAAAGTTTGGAGCCTAGGGAGATTAGAGTATCGGTCGA,0.467 log2 normalized intensity
16,TTCATTCTTTAAGGACCACATCAAAGGTCAGCCTAGGGAGATTAGAGTATCGGTCGA,4.7 log2 normalized intensity
17,TTCTTTTTGAAGCAAAGCCTTTGAGCAGATGCCTAGGGAGATTAGAGTATCGGTCGA,0.819 log2 normalized intensity
18,TTCTGCCCCTTGCTCCTGCTTGCTGGCTTTGCCTAGGGAGATTAGAGTATCGGTCGA,1.2 log2 normalized intensity
19,TACCAAGGCTCAGAGGTCAAGTCACTGCTCGCCTAGGGAGATTAGAGTATCGGTCGA,2.57 log2 normalized intensity
20,CTTACTTGGCCTGTTTGCTGAAGGCCATGCGCCTAGGGAGATTAGAGTATCGGTCGA,0.0452 log2 normalized intensity
21,CAGATGTTTCTGCAAGCACACTGTCCTGCTGCCTAGGGAGATTAGAGTATCGGTCGA,-0.824 log2 normalized intensity
22,AATCATGGGCCCACAGATGATCAAAGGTCAGCCTAGGGAGATTAGAGTATCGGTCGA,7.06 log2 normalized intensity

row,Sequence,binding signal
1,GTCTAATTGTGCTGAGAGAGTCCTTGTTTGGCCTAGGGAGATTAGAGTATCGGTCGA,1.63 log2 normalized intensity
2,GCAAAGGTCAGCTCATTCCCTAGGGCTCGGGCCTAGGGAGATTAGAGTATCGGTCGA,-0.876 log2 normalized intensity
3,CACAAATTGGAGAGCATCTTGGACTTGGGAGCCTAGGGAGATTAGAGTATCGGTCGA,2.73 log2 normalized intensity
4,GTATCAGGGCTCAGGAATGTGGGGTCAACAGCCTAGGGAGATTAGAGTATCGGTCGA,2.99 log2 normalized intensity
5,TTCCATTGAAGCAGAGTGTCCCATATCACAGCCTAGGGAGATTAGAGTATCGGTCGA,0.724 log2 normalized intensity
6,CTTGTCCAACTCCCCTCCCAAGGCAGCAATGCCTAGGGAGATTAGAGTATCGGTCGA,4 log2 normalized intensity
7,ATGACCCAAACTTCACAAAAATGAGTGCAAGCCTAGGGAGATTAGAGTATCGGTCGA,-0.838 log2 normalized intensity
8,TGACCTTGCAGTGGCAAGGCAAAAGAGACAGCCTAGGGAGATTAGAGTATCGGTCGA,1.17 log2 normalized intensity
9,CTCACATGAGCTAGAGCTCGTGTCATCTCTGCCTAGGGAGATTAGAGTATCGGTCGA,-0.899 log2 normalized intensity
10,AGACCCTTATCAGTAGTTCTCCTTTCTGCCGCCTAGGGAGATTAGAGTATCGGTCGA,1.39 log2 normalized intensity
11,GCTCTCCGTGGACTTTGCCCCCTACAGTTTGCCTAGGGAGATTAGAGTATCGGTCGA,9.73 log2 normalized intensity
12,AGAACAAACAATGGTTTGGGACAAAGTTTGGCCTAGGGAGATTAGAGTATCGGTCGA,0.489 log2 normalized intensity
13,AGAGAGTTCTATGGGATGACCTTTGAGCAAGCCTAGGGAGATTAGAGTATCGGTCGA,6.93 log2 normalized intensity
14,GGGTCCTGGCAGCACCTGAAGAATTTGGACGCCTAGGGAGATTAGAGTATCGGTCGA,1.23 log2 normalized intensity
15,CTGGGATGAGATACCCATTCACATGACCTTGCCTAGGGAGATTAGAGTATCGGTCGA,3.29 log2 normalized intensity
16,CCACTGGTGTAAGCTCTGGAGTCCAAAGGTGCCTAGGGAGATTAGAGTATCGGTCGA,3.79 log2 normalized intensity
17,AGGCCAGCTCATAGGGATCAGATAAGAAGTGCCTAGGGAGATTAGAGTATCGGTCGA,-0.997 log2 normalized intensity
18,GGCATTCTGACCTTTGTCTCCAGGCAAACTGCCTAGGGAGATTAGAGTATCGGTCGA,4.88 log2 normalized intensity
19,CAAACTTCTCCACTCTTCATAATTACCATTGCCTAGGGAGATTAGAGTATCGGTCGA,0.957 log2 normalized intensity
20,TTGGACTTTGACCTCCAAAATTATAAGTCAGCCTAGGGAGATTAGAGTATCGGTCGA,8.25 log2 normalized intensity
21,TGGGCTCGGCGCTCCGCTTACTCGGCCTGGGCCTAGGGAGATTAGAGTATCGGTCGA,-0.994 log2 normalized intensity
